# According to the supplement of paper PMC8728848:
# The entries come from a sample that favours the strongest signals as a whole.
# Assays:
# Test in all cases: glycan array binding signal (z-score within array); higher = stronger binding
# Settings in all cases: glycan notation: IUPAC condensed, linker removed
# [1] = biological target: Fuc(a1-2)Gal(b1-3)GlcNAc(b1-3)Gal(b1-4)Glc
# In short: (§1)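 Glycan array data were curated from 3228 arrays in the Consortium for Functional Glycomics database and kept only where the protein sequence was available. Glycan names were converted to IUPAC-condensed notation, and columns mapping to the same glycan were averaged. The binding signal is a within-array Z-score, averaged across arrays of the same protein sequence at different concentrations or buffers and across linkers. Negative Z-scores can be read as non-binding.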
# [2] = biological target: Fuc(a1-4)GlcNAc
# In short: as §1
# [3] = biological target: Gal(b1-4)GalNAc(b1-3)[Fuc(a1-2)]Gal(b1-4)GlcNAc
# In short: as §1
# [4] = biological target: Gal(b1-4)Glc
# In short: as §1
# [5] = biological target: Gal(b1-4)Glc6S
# In short: as §1
# [6] = biological target: Gal(b1-4)GlcNAc(b1-3)Gal(b1-4)[Fuc(a1-3)]GlcNAc(b1-3)Gal(b1-4)[Fuc(a1-3)]GlcNAc
# In short: as §1
# [7] = biological target: Gal(b1-4)GlcNAc(b1-6)GalNAc
# In short: as §1
# [8] = biological target: Gal4S(b1-4)GlcNAc
# In short: as §1
# [9] = biological target: GalNAc(b1-3)Gal(a1-4)Gal(b1-4)GlcNAc
# In short: as §1
# [10] = biological target: GlcNAc(b1-3)Gal
# In short: as §1
# [11] = biological target: Kdn(a2-3)Gal(b1-4)GlcNAc
# In short: as §1
# [12] = biological target: Man(a1-2)Man(a1-2)Man(a1-3)Man
# In short: as §1
# [13] = biological target: Man(a1-2)Man(a1-3)[Man(a1-2)Man(a1-6)]Man(a1-6)[Man(a1-2)Man(a1-2)Man(a1-3)]Man(b1-4)GlcNAc(b1-4)GlcNAc
# In short: as §1
# [14] = biological target: Man(a1-6)Man
# In short: as §1
# [15] = biological target: Neu5Ac(a2-3)Gal
# In short: as §1
# [16] = biological target: Neu5Ac(a2-3)Gal(b1-3)GalNAc(b1-4)[Neu5Ac(a2-3)]Gal(b1-4)Glc
# In short: as §1
# [17] = biological target: Neu5Ac(a2-3)Gal(b1-4)[Fuc(a1-3)]GlcNAc(b1-3)Gal(b1-4)[Fuc(a1-3)]GlcNAc(b1-3)Gal(b1-4)[Fuc(a1-3)]GlcNAc
# In short: as §1
# [18] = biological target: Neu5Ac(a2-3)[Neu5Ac(a2-6)]GalNAc
# In short: as §1
# [19] = biological target: Neu5Ac(a2-6)Gal(b1-4)Glc
# In short: as §1
# [20] = biological target: Neu5Ac(a2-6)Gal(b1-4)GlcNAc(b1-2)Man(a1-3)[Gal(b1-4)GlcNAc(b1-2)Man(a1-6)]Man(b1-4)GlcNAc(b1-4)GlcNAc
# In short: as §1
# [21] = biological target: Neu5Gc(a2-6)GalNAc
# In short: as §1
# [22] = biological target: Neu5Gc(b2-6)Gal(b1-4)GlcNAc
# In short: as §1
binder,measurement,setting,value
"RfpC (Mycobacterium tuberculosum), O07747 (protein) MHHHHHHSSGRENLYFQGHMASKSAMAAGLVTASMSLSTAVAHAGPSPNWDAVAQCESGGNWAANTGNGKYGGLQFKPATWAAFGGVGNPAAASREQQIAVANRVLAEQGLDAWPTCGAASGLPIALWSKPAQGIKGS",glycan array binding signal (z-score),[1],0.546
same,glycan array binding signal (z-score),[2],-1.09
same,glycan array binding signal (z-score),[3],3.48
same,glycan array binding signal (z-score),[4],-0.11
same,glycan array binding signal (z-score),[5],4.01
same,glycan array binding signal (z-score),[6],-0.25
same,glycan array binding signal (z-score),[7],-0.822
same,glycan array binding signal (z-score),[8],0.815
same,glycan array binding signal (z-score),[9],3.74
same,glycan array binding signal (z-score),[10],-0.187
same,glycan array binding signal (z-score),[11],-0.421
same,glycan array binding signal (z-score),[12],2.92
same,glycan array binding signal (z-score),[13],-0.745
same,glycan array binding signal (z-score),[14],-0.622
same,glycan array binding signal (z-score),[15],0.641
same,glycan array binding signal (z-score),[16],-0.923
same,glycan array binding signal (z-score),[17],-0.798
same,glycan array binding signal (z-score),[18],0.475
same,glycan array binding signal (z-score),[19],0.057
same,glycan array binding signal (z-score),[20],-0.731
same,glycan array binding signal (z-score),[21],1.8
same,glycan array binding signal (z-score),[22],3.14
